PubChem BioAssay AID1159580 (chemical genetic matrix, 2015)
In all, about 5,500 compounds went through this assay and about 2,000 (36%) were called active. Roughly 18% stayed inconclusive and do not appear here. Cut-off read from the data, not from the text of the source: active = normalized growth mostly below about 0.91 (no sharp cut-off); inconclusive = no clear call, values can overlap the other calls; inactive = mostly above about 0.92. This is one part of the list.

Test: chemical genetic growth profiling, strain panel (AID 1159580);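 note: tested at 20 µM; growth read once vehicle control cultures reached saturation at 30 °C; 1 = growth at the plate median or of vehicle wells; lower values mean less growth of the strain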
Details: S. cerevisiae deletion strains, growth OD

Measured: normalized growth

CCCCCCCCCCCCCC(=O)OC1C(C)C2(O)C(C=C(CO)CC3(O)C(=O)C(C)=CC32)C2C(C)(C)C12OC(C)=O (centres undefined)
inactive: locus YAL013W, strain DEP1, hits give low values 1 | locus YAL021C, strain ccr4, hits give low values 0.982 | locus YAL026C, strain drs2, hits give low values 0.985 | locus YAL030W, strain snc1, hits give low values 0.991 | locus YBL061C, strain skt5, hits give low values 0.981 | locus YBR009C, strain hhf1, hits give low values 0.965 | locus YBR021W, strain FUR4, hits give low values 0.988 | locus YBR023C, strain chs3, hits give low values 0.97 | locus YBR171W, strain sec66, hits give low values 0.981 | locus YBR229C, strain ROT2, hits give low values 1.02 | locus YBR231C, strain swc5, hits give low values 0.98 | locus YBR279W, strain paf1, hits give low values 0.988 | locus YCL011C, strain gbp2, hits give low values 0.98 | locus YCL016C, strain dcc1, hits give low values 0.996 | locus YCL029C, strain bik1, hits give low values 0.996 | locus YCL061C, strain MRC1, hits give low values 0.987 | locus YCL069W, strain vba3, hits give low values 0.986 | locus YCR088W, strain abp1, hits give low values 0.989 | locus YDL005C, strain med2, hits give low values 0.988 | locus YDL035C, strain GPR1, hits give low values 1.06 | locus YDL040C, strain nat1, hits give low values 0.979 | locus YDL074C, strain BRE1, hits give low values 1.04 | locus YDL101C, strain DUN1, hits give low values 1.01 | locus YDL134C, strain PPH21, hits give low values 1.01 | locus YDL185W, strain tfp1, hits give low values 1.01 | locus YDL192W, strain arf1, hits give low values 0.997 | locus YDR001C, strain nth1, hits give low values 0.978 | locus YDR069C, strain doa4, hits give low values 0.985 | locus YDR101C, strain arx1, hits give low values 0.996 | locus YDR137W, strain rgp1, hits give low values 0.97 | locus YDR150W, strain NUM1, hits give low values 1 | locus YDR159W, strain sac3, hits give low values 0.969 | locus YDR162C, strain NBP2, hits give low values 1.03 | locus YDR195W, strain ref2 0.96 | locus YDR297W, strain sur2, hits give low values 0.985 | locus YDR318W, strain mcm21, hits give low values 0.985 | locus YDR334W, strain swr1, hits give low values 0.989 | locus YDR335W, strain msn5, hits give low values 0.987 | locus YDR388W, hits give low values 0.99 | locus YDR392W, strain spt3, hits give low values 0.919 | locus YDR502C, strain sam2, hits give low values 1 | locus YEL003W, strain gim4, hits give low values 0.982 | locus YEL037C, strain rad23, hits give low values 0.978 | locus YEL061C, strain CIN8 (second series), hits give low values 0.976 | locus YEL061C, strain CIN8, hits give low values 1.01 | locus YER015W, strain faa2, hits give low values 0.986 | locus YER016W, strain bim1, hits give low values 0.98 | locus YER110C, hits give low values 0.994 | locus YER111C, strain swi4, hits give low values 0.965 | locus YER155C, strain BEM2 (second series), hits give low values 0.987 | locus YER155C, strain BEM2, hits give low values 0.996 | locus YER167W, strain BCK2, hits give low values 0.988 | locus YFR010W, strain ubp6, hits give low values 0.977 | locus YGL078C, strain dbp3, hits give low values 0.99 | locus YGL086W, strain mad1, hits give low values 0.978 | locus YGL167C, strain pmr1, hits give low values 0.989 | locus YGL173C, strain kem1, hits give low values 0.984 | locus YGL227W, strain vid30, hits give low values 0.979 | locus YGL240W, strain doc1, hits give low values 0.976 | locus YGL248W, strain PDE1, hits give low values 1.02 | locus YGL253W, strain hxk2, hits give low values 0.98 | locus YGR078C, strain PAC10, hits give low values 1.03 | locus YGR135W, strain pre9, hits give low values 1.01 | locus YGR229C, strain SMI1, hits give low values 1.02 | locus YGR252W, strain gcn5, hits give low values 1.04 | locus YHR013C, strain ard1, hits give low values 0.934 | locus YHR027C, strain rpn1, hits give low values 0.994 | locus YHR030C, strain SLT2, hits give low values 0.995 | locus YHR079C, strain IRE1 (second series), hits give low values 0.992 | locus YHR094C, strain hxt1, hits give low values 0.994 | locus YHR129C, strain ARP1, hits give low values 0.997 | locus YHR142W, strain chs7, hits give low values 0.952 | locus YHR200W, strain rpn10, hits give low values 0.989 | locus YIL066C, strain RNR3, hits give low values 1.01 | locus YIL073C, strain SPO22, hits give low values 0.986 | locus YIL125W, strain kgd1, hits give low values 0.991 | locus YIR030C, strain dcg1, hits give low values 0.994 | locus YJL092W, strain hpr5, hits give low values 0.984 | locus YJL095W, strain BCK1 (second series), hits give low values 0.99 | locus YJL095W, strain BCK1, hits give low values 1 | locus YJL115W, strain asf1, hits give low values 0.979 | locus YJL129C, strain trk1, hits give low values 0.962 | locus YJL134W, strain LCB3, hits give low values 0.992 | locus YJL154C, strain vps35, hits give low values 0.986 | locus YJL164C, strain tpk1, hits give low values 1.01 | locus YJL166W, strain qcr8, hits give low values 0.981 | locus YJL168C, strain set2, hits give low values 0.993 | locus YJL187C, strain SWE1 (second series), hits give low values 1.02 | locus YJL187C, strain SWE1, hits give low values 0.99
